Drawing on PubChem BioAssay, this text covers composite z-score and z-score for six compounds.

Assay [1] concerns Plasmodium falciparum Sir2 (PF13_0152, Sir2A). Kind of assay: Plasmodium falciparum Sir2A binding compounds – biochemical, small-molecule microarray, 635 nm fluorescence, primary screen (AID 1098).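 Note: score merges spot fluorescence intensity with its signal-to-noise ratio.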 Conditions: fluorescence 635 nm, higher = more signal.
Assay [2] can be described thus: probe aDKK1 binding to arrayed compounds – biochemical, biotinylated probe, 635/667 nm fluorescence, primary screen (AID 1099).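 Note: score merges 667nm spot fluorescence with signal to noise across triplicate slides.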 Conditions: small-molecule microarray, higher = more signal.
Assay [3] is described as follows: probe aCHRDL2 binding to arrayed compounds – biochemical, biotinylated probe, 635/667 nm fluorescence, primary screen (AID 1100). Conditions: small-molecule microarray, higher = more signal.
Assay [4] in a line: change in splice reporter luminescence, either direction, cell-based, HEK293, spliceosome inhibition project, primary screen (AID 1101).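 Note: HEK293 cells carrying a splicing-competent luciferase reporter gene; test concentration not given here.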 The note with it: HEK293 splicing luciferase reporter, 24 h, higher = more signal, called active from +8 up or from −8 down. A general note: A reporter such as luciferase makes a cellular process visible.
The target of assay [5] is Fibroblast growth factor 10 (Homo sapiens) (UniProt O15520). As to the kind of experiment: compounds binding fibroblast growth factor 10 – biochemical, small-molecule microarray, 635 nm fluorescence, primary screen (AID 1102). The note with it: FGF10 binding, fluorescence 635 nm, higher = more signal.
Sequence of Fibroblast growth factor 10 (Homo sapiens) (O15520 whole entry, looked up): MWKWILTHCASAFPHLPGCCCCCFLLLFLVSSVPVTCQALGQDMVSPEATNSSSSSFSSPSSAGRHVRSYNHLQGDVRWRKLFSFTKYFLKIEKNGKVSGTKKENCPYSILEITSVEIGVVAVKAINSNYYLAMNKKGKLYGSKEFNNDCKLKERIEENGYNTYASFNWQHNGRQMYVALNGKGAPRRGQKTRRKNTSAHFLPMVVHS
The subject of assay [6] is glycogen synthase kinase-3 (GSK3A per assay name; protocol says GSK3B). As to the kind of experiment: compounds binding glycogen synthase kinase-3 – biochemical, small-molecule microarray, 635 nm fluorescence, GSK3A, primary screen (AID 1103). Note: the record names both GSK3A and GSK3B. Conditions: fluorescence 635 nm, higher = more signal.
In assay [7] the target is Epidermal growth factor receptor (Homo sapiens) (UniProt P00533). Kind of assay: compounds binding epidermal growth factor receptor – biochemical, small-molecule microarray, 635 nm fluorescence, primary screen (AID 1104).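 Note: score merges 667 nm emission intensity with spot signal to noise over triplicate slides.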 The note with it: EGFR binding, higher = more signal.
Sequence of Epidermal growth factor receptor (Homo sapiens) (P00533 whole entry, looked up): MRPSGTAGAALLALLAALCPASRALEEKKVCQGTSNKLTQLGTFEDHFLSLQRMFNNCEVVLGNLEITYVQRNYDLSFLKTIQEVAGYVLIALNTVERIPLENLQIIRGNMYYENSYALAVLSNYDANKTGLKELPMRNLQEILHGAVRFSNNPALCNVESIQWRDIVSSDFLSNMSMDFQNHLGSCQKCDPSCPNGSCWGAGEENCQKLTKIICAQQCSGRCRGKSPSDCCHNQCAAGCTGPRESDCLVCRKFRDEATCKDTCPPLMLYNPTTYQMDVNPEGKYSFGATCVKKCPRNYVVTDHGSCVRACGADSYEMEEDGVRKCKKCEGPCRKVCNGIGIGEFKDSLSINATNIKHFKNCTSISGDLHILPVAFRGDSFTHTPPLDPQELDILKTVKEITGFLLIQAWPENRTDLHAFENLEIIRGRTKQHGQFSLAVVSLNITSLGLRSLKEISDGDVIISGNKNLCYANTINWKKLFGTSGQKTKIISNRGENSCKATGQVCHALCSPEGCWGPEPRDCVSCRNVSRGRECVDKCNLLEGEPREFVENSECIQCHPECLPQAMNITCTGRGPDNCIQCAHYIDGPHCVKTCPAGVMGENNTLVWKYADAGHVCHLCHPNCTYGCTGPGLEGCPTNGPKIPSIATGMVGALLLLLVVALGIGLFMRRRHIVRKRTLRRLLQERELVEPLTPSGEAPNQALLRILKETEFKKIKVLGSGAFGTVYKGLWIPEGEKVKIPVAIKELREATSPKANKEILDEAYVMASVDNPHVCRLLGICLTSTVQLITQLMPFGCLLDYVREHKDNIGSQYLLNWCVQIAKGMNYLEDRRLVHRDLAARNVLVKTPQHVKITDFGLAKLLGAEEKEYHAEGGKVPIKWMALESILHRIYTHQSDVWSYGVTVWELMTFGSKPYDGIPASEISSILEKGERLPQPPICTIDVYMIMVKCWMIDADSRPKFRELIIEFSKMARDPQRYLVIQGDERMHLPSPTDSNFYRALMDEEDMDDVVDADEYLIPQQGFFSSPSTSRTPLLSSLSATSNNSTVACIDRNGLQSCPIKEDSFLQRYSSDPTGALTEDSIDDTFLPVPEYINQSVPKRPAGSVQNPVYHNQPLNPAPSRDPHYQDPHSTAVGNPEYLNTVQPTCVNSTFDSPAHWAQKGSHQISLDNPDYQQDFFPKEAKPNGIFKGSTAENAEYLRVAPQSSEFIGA
Assay [8] deals with Follistatin-related protein 3 (Homo sapiens) (UniProt O95633). Kind of assay: compounds binding follistatin-related protein 3 – biochemical, small-molecule microarray, 635 nm fluorescence, primary screen (AID 1105).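 Note: score merges emission near 667 nm and signal to noise per printed spot across three slides.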 The note with it: FSTL3 binding, higher = more signal.
Sequence of Follistatin-related protein 3 (Homo sapiens) (O95633 whole entry, looked up): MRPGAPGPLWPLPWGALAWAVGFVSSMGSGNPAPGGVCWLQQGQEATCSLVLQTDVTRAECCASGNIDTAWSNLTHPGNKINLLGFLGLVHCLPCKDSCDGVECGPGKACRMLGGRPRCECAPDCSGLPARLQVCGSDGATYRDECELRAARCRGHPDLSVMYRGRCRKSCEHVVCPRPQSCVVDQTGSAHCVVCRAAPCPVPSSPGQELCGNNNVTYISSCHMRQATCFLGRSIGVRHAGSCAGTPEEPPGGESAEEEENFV
For assay [9], the target named is Dickkopf-related protein 1 (Homo sapiens) (UniProt O94907). As to the kind of experiment: small molecules binding DKK1 protein – biochemical, small-molecule microarray, 635 nm fluorescence scan, primary screen (AID 1106).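 Note: score merges emission near 667 nm with signal to noise over three replicate slides.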 Conditions: higher = more signal.
Sequence of Dickkopf-related protein 1 (Homo sapiens) (O94907 whole entry, looked up): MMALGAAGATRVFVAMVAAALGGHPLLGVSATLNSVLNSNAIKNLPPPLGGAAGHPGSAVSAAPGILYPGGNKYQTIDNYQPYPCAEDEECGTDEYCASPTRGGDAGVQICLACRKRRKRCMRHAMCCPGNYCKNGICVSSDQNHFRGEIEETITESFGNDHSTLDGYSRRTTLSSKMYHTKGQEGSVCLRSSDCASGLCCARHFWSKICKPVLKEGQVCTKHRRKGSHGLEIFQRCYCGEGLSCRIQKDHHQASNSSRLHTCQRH
The test system of assay [10] is Inhibin beta A chain (activin A). As to the kind of experiment: small molecules binding activin A – biochemical, small-molecule microarray, 635 nm fluorescence scan, primary screen (AID 1107).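 Note: mouse activin A protein probed at 4.33 µg/mL on printed slides; score merges bound-protein fluorescence near 667 nm with spot signal-to-noise.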 The note with it: INHBA, higher = more signal.
Assay [11] has as its system Human papillomavirus type 1a protein E7 (residues 44-93). As to the kind of experiment: small molecules binding HPV E7 44-93 – biochemical, small-molecule microarray, residues 44-93, 635 nm fluorescence, primary screen (AID 1108).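 Note: E7 fragment applied at 1 µg/mL in TBST for 1 h at 4 C; score combines spot fluorescence with its signal to noise ratio.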 The note with it: fluorescence 635 nm, higher = more signal.
A short description of assay [12]: hepatitis C replication reporter changes, two-sided – Huh7 cells, luciferase reporter, HCV replication inhibitor project, primary screen (AID 1109).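 Note: huh7 hepatoma cells harbouring a luciferase neomycin HCV replicon reporter; luciferase luminescence as measure of HCV replicon replication; test concentration not given here.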 Conditions: Huh7 HCV replicon luciferase reporter, 48 h; higher = more signal.
Assay [13] addresses Left-right determination factor 2 (Homo sapiens) (UniProt O00292). As to the kind of experiment: small molecules binding LEFTY2 protein – biochemical, small-molecule microarray, 635 nm fluorescence scan, primary screen (AID 1110). Conditions: higher = more signal.
The target of assay [14] is Calmodulin-1 (Homo sapiens) (UniProt P0DP23). Kind of assay: small molecules binding calmodulin-1 with EGTA – biochemical, small-molecule microarray, Cy5-labelled CALM1, profiling panel (AID 1111).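 Note: labelled calmodulin applied in Tris saline Tween buffer holding calcium plus EGTA and DTT.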 Conditions: Cy5-CALM1 binding fluorescence, higher = more signal.
Assay [15] shares this target. Kind of assay: small molecules binding Ca-loaded calmodulin-1 – biochemical, small-molecule microarray, Cy5-labelled CALM1, plus calcium, artefact control for SMM control-protein annotation, profiling panel (AID 1112).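 Note: score merges spot fluorescence with signal to noise from triplicate slides.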 The note with it: Cy5-CALM1 binding fluorescence, higher = more signal.
A short description of assay [16]: probe aWnt5a binding to arrayed compounds – biochemical, biotinylated probe, 635/667 nm fluorescence, primary screen (AID 1113).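 Note: score merges 667 nm fluorescence intensity with signal-to-noise per printed feature.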 Conditions: small-molecule microarray, higher = more signal.
Assay [17] can be described thus: probe aShh binding to arrayed compounds – biochemical, biotinylated probe, 635/667 nm fluorescence, primary screen (AID 1114).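 Note: probe is biotin-labelled aShh protein from a stem cell growth factor screen; measures binding of labelled protein to compounds printed on the slide; score merges feature fluorescence at 667 nm with signal-to-noise.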 The note with it: small-molecule microarray, higher = more signal.
The nature of assay [18]: probe aNog binding to arrayed compounds – biochemical, biotinylated probe, 635/667 nm fluorescence, primary screen (AID 1115).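 Note: probe is biotinylated aNog protein used at 0.15 µg/mL for 1 h at 4 C; z-score combines 667 nm fluorescence of each spot with its signal to noise.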 The note with it: small-molecule microarray, higher = more signal.
Assay [19] deals with Torsin-1A-interacting protein 1 (Homo sapiens) (UniProt Q5JTV8). As to the kind of experiment: compound microarray binding of lysate hLAP1 – cell lysate, small-molecule microarray, COS7 lysate, 635/667 nm fluorescence, primary screen (AID 1116). The note with it: 635 nm fluorescence, higher = more signal.
Sequence of Torsin-1A-interacting protein 1 (Homo sapiens) (Q5JTV8 whole entry, looked up): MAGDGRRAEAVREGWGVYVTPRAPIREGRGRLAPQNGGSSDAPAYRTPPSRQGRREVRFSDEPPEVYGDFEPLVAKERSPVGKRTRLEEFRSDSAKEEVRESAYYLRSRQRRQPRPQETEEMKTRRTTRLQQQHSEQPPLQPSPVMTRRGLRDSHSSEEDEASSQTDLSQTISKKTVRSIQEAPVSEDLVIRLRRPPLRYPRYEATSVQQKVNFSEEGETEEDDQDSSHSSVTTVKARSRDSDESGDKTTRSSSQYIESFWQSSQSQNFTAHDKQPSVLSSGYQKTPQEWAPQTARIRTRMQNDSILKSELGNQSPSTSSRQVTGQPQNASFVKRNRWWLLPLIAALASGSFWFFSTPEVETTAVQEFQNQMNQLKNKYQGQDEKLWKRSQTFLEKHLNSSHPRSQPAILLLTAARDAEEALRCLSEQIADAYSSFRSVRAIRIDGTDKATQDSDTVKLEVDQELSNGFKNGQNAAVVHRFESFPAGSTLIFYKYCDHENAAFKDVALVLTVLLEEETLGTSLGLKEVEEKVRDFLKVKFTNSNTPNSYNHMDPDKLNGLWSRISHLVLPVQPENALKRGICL
In assay [20] the target is Alpha-bungarotoxin (Bungarus multicinctus) (UniProt P60615). Kind of assay: compounds binding labelled alpha-BTX control protein – biochemical, small-molecule microarray, Alexa647 label, 635/667 nm fluorescence, artefact control for SMM control protein annotation, profiling panel (AID 1117). The note with it: alpha-BTX-A647 binding fluorescence, higher = more signal.
Sequence of Alpha-bungarotoxin (Bungarus multicinctus) (P60615 whole entry, looked up): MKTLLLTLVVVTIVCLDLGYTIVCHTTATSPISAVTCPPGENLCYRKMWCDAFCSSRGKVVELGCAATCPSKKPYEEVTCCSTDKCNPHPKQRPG

Active and inactive are the calls of the source.

Sequence of Left-right determination factor 2 (Homo sapiens) (O00292 whole entry, looked up): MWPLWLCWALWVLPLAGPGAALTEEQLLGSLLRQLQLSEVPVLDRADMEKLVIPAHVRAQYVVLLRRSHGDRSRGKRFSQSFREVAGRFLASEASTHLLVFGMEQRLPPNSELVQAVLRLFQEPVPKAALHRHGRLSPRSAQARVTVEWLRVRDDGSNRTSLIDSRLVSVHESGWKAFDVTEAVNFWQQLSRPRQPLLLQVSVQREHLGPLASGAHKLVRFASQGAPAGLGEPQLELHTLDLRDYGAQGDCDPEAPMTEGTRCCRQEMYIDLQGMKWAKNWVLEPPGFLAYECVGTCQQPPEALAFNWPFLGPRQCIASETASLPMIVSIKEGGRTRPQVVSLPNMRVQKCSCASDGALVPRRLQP

For `O=C1O[C@H](c2ccccc2)[C@H](c2ccccc2)N2[C@H]1[C@@H](C(=O)Nc1nc3ccccc3s1)[C@]1(C(=O)Nc3ccc(C#CCCO)cc31)[C@H]2c1ccc(OCCO)cc1`, the composite z-score in [1] is 1.59; in assay [2], -0.198; in assay [3], -0.144; in assay [5], 1.33; in [6] it was 1.31; in assay [7], 0.468. Further, the composite z-score in assay [8] turned out to be 1.14; in [9] it was 0.379; in assay [10] it was 0.408; in assay [11], 1.39; in assay [13], 0.436; in assay [14], 1.26. The composite z-score in [15] amounted to 0.0502; in assay [16], 0.0927; in assay [17] it was 0.184; in assay [18], 1.15; in [19], 1.07; in [20], 0.753. The z-score is -0.0209 (inactive) in [4] and -1.65 in [12].

Consider `C=CCOC(=O)[C@@H]1[C@H]2C(=O)O[C@H](c3ccccc3)[C@H](c3ccccc3)N2[C@H](c2ccc(OCCOC(=O)[C@@H]3C[C@@H]4C(=O)N5CCC[C@H]5C(=O)N4[C@@H]3c3ccc(O)cc3)cc2)[C@@]12C(=O)Nc1ccc(I)cc12`, for which the composite z-score was 0.544 in assay [1]; -0.627 in assay [2]; -0.257 in assay [3]; 0.624 in [5]; 1.3 in [6]; 0.555 in assay [7]. In addition, the composite z-score was 0.913 in assay [8]; 0.794 in [9]; -0.495 in [10]; 1.33 in assay [11]; 0.761 in assay [13]; 2.06 in assay [14]. Moreover, the composite z-score in assay [15] is 0.481; in [16] it was -0.145; in assay [17] it was -0.0793; in assay [18] it was -0.331; in [19], 1.4; in assay [20] it was 0.327. Further, the values for the z-score in assay [4] and in assay [12] were -1.98 (inactive) and -0.64, respectively.

Consider `COC(=O)[C@@]1(Cc2ccc(F)cc2)[C@H]2c3cc(C(=O)N4CCCC4)n(Cc4ccc(C)o4)c3C[C@H]2CN1C(=O)c1ccccc1`, for which the composite z-score in [1] came out at 1.55; in [2] it was 0.72; in [3], 1.02; in assay [5] it was 1.08; in assay [6] it was 0.899; in assay [7], 0.0358. For the same compound, the composite z-score in assay [8] is 0.596; in assay [9] it was -0.177; in assay [10] it was 0.87; in assay [11], 1.4; in assay [13] it was -0.699; in assay [14] it was 1.48. The composite z-score in assay [15] was 0.558; in [16], 0.319; in [17], 0.862; in assay [18] it was -0.632; in assay [19], 0.11; in assay [20], 0.948. In addition, the z-score was 3.29 (inactive) in assay [4] and -2.32 in [12].

As for `[N-]=[N+]=NCc1ccccc1C[C@]1(C(=O)N2CCOCC2)N=C(c2ccc(OCCCO)cc2)O[C@H]1c1ccccc1N=[N+]=[N-]`, the composite z-score was found to be 1 in assay [1]; 0.873 in [2]; 0.93 in assay [3]; 1.31 in assay [5]; 1.33 in assay [6]; 0.466 in assay [7]. For the same compound, the composite z-score came out at 1.37 in assay [8]; 0.234 in assay [9]; 0.878 in assay [10]; 1.44 in assay [11]; 0.536 in assay [13]; 1.14 in [14]. The composite z-score stood at 0.792 in assay [15]; 0.0873 in assay [16]; 0.385 in [17]; 0.49 in assay [18]; 1.73 in assay [19]; 1.14 in assay [20]. The z-score in assay [4] is -0.928 (inactive); in [12], -2.21.

Regarding `O=C1C2C=CC(C(O)c3c(F)cccc3Cl)N(Nc3ccccc3)C2C(=O)N1c1ccccc1` (stereo not given), the composite z-score in assay [1] came to 0.741; in assay [2], 0.532; in assay [3] it was 0.256; in [5], 0.581; in [6], 1.3; in [7] it was 0.271. Besides, the composite z-score was 1.34 in assay [8]; 0.236 in assay [9]; 0.672 in assay [10]; 1.46 in assay [11]; 0.407 in assay [13]; 1.46 in assay [14]. Also, the composite z-score was found to be 0.546 in assay [15]; 0.0775 in [16]; 0.969 in assay [17]; 1.59 in [18]; 0.765 in assay [19]; 0.933 in assay [20]. For the same compound, the z-score in assay [4] was -0.00944 (inactive); in [12] it was -0.927.

As for `CC(C)C(=C=CC[C@@H](O)c1ccccc1OCCO)CCO`, the composite z-score in assay [1] was 0.116; in assay [2], -0.258; in assay [3] it was 0.133; in [5] it was 1.36; in assay [6], 0.0661; in [7] it was -0.195. In addition, the composite z-score was 0.0893 in assay [8]; 0.326 in assay [9]; 0.434 in [10]; -0.79 in [11]; 0.156 in assay [13]; 0.084 in assay [14]. Besides, the composite z-score in [15] is -0.21; in assay [16], -0.0836; in assay [17], -0.0471; in assay [18], -0.371; in [19], -0.549; in [20], 0.606. The z-score in [4] was -0.0616 (inactive); in [12] it was -1.49.
